Results taken from article PMC8384837, “Expanding the binding specificity for RNA recognition by a PUF domain”.

Target: PUM1 PUF domain R1-YRR (Homo sapiens, UniProt Q14671 828-1176, S863Y;Q867R)
Assay: yeast three-hybrid, YBZ-1, SC-Leu-His + 0.5 mM 3-AT, 4 days
Settings: tags: N-Gal4 AD-HA kept; label: inside an RPR1-promoter hybrid RNA with tandem MS2 sites; ssRNA
Method in brief: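 The interaction score is the log change in variant frequency from input to selection. Scores were computed in log2 with a pseudocount of 1 for absent variants, using Illumina sequencing of PCR-amplified repeat regions. The input came from four days on SC-Leu and the selection from four days on SC-Leu-His + 0.5 mM 3-AT. The cells were strain YBZ-1 (LexA–MS2 coat fusion, HIS3 reporter) co-expressing Pumilio-1 PUF domain libraries and matching RNA elements from a centromeric plasmid.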

PUM1 PUF domain R1-YRR, sequence (Q14671 828-1176 S863Y/Q867R): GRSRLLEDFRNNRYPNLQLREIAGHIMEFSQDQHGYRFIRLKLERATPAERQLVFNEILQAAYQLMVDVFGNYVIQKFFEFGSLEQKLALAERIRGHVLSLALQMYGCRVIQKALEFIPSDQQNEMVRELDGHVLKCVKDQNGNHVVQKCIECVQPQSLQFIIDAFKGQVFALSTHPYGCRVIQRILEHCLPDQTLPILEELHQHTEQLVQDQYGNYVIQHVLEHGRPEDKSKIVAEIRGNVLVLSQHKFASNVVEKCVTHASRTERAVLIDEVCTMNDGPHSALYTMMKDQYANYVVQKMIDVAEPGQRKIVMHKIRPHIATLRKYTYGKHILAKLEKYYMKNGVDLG

Sequence	binding signal
GGCUAGAACUAGUGGAUCCCCCGGCGCCCGGCGGCUCGAGCCCGGGUAAGUGUAAAUGGUCUGCAUGCCGCCGGGCGCCAUGCCUGCAGGUCGACUCUAGAAAACAUG	4.42 log2 enrichment (interaction score)
GGCUAGAACUAGUGGAUCCCCCGGCGCCCGGCGGCUCGAGCCCGGGUAAGUGUAAAUCGUCUGCAUGCCGCCGGGCGCCAUGCCUGCAGGUCGACUCUAGAAAACAUG	7.93 log2 enrichment (interaction score)
GGCUAGAACUAGUGGAUCCCCCGGCGCCCGGCGGCUCGAGCCCGGGUAAGUGUAAAUUGUCUGCAUGCCGCCGGGCGCCAUGCCUGCAGGUCGACUCUAGAAAACAUG	8.31 log2 enrichment (interaction score)
